According to PubChem BioAssay (NCI):
About 83,000 compounds went through this panel and 20% of them were active in at least one assay; those are over-represented in the sample as a whole.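 For each line, cells grew in 96-well plates with the test compound present at a single concentration for 48 hours.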

Legend:
Assay in all cases: NCI-60 one-dose screen, 48 h (100 = growth as untreated, 0 = no growth, -100 = all killed); active means growth percent below 10; inactive means the rest
NCI-H460 lung = conditions: 10 µM unless noted
786-0 renal = conditions: 10 µM unless noted
DU-145 prostate = conditions: 10 µM unless noted
SF-268 CNS = conditions: 10 µM unless noted
SF-539 CNS = conditions: 10 µM unless noted
M14 melanoma = conditions: 10 µM unless noted
HCT-15 colon = conditions: 10 µM
SNB-75 CNS = conditions: 10 µM unless noted
PC-3 prostate = conditions: 10 µM unless noted
UACC-62 melanoma = conditions: 10 µM unless noted
SK-MEL-28 melanoma = conditions: 10 µM unless noted
SN12C renal = conditions: 10 µM unless noted
HL-60(TB) leukemia = conditions: 10 µM unless noted
OVCAR-8 ovarian = conditions: 10 µM unless noted
NCI/ADR-RES ovarian = conditions: 10 µM unless noted
SW-620 colon = conditions: 10 µM unless noted
MCF7 breast = conditions: 10 µM unless noted
HCT-116 colon = conditions: 10 µM unless noted
KM12 colon = conditions: 10 µM unless noted
TK-10 renal = conditions: 10 µM unless noted

Measured: growth

COc1cc(C2CC(=O)Nc3nc(N)[se]c32)cc(OC)c1OC (centres undefined)
inactive: NCI-H460 lung 25.1% | 786-0 renal 114% | DU-145 prostate 101% | SF-268 CNS 101% | SF-539 CNS 101% | M14 melanoma 115% | HCT-15 colon 109% | SNB-75 CNS 98.9% | PC-3 prostate 71.2% | UACC-62 melanoma 117% | SK-MEL-28 melanoma 111% | SN12C renal 64.6% | HL-60(TB) leukemia 89.1% | OVCAR-8 ovarian 58.8% | NCI/ADR-RES ovarian 107% | SW-620 colon 109% | MCF7 breast 98.6% | HCT-116 colon 74.9% | KM12 colon 56.7%

NC(Cc1ccc2c(c1)OCO2)c1ccc2c(c1)OCO2 (centres undefined)
inactive: NCI-H460 lung 104% | 786-0 renal 98.5% | DU-145 prostate 116% | SF-268 CNS 103% | SF-539 CNS 114% | M14 melanoma 102% | HCT-15 colon 115% | SNB-75 CNS 75.4% | PC-3 prostate 93.4% | UACC-62 melanoma 92.6% | SK-MEL-28 melanoma 101% | SN12C renal 94% | TK-10 renal 105% | HL-60(TB) leukemia 108% | OVCAR-8 ovarian 102% | NCI/ADR-RES ovarian 107% | SW-620 colon 101% | MCF7 breast 89.2% | HCT-116 colon 95.5% | KM12 colon 109%

CC1(C)N=C(N)N=C(N)N1c1ccc(OCCCCNC(=O)c2ccc(S(=O)(=O)F)cc2)c(Cl)c1
inactive: NCI-H460 lung 19.8% | 786-0 renal 40.9% | DU-145 prostate 55% | SF-268 CNS 40.7% | SF-539 CNS 64.9% | M14 melanoma 70.1% | HCT-15 colon 94.9% | SNB-75 CNS 87.7% | PC-3 prostate 23.4% | UACC-62 melanoma 44.1% | SK-MEL-28 melanoma 96% | SN12C renal 44.7% | TK-10 renal 57.9% | HL-60(TB) leukemia 36.2% | OVCAR-8 ovarian 32.7% | NCI/ADR-RES ovarian 109% | SW-620 colon 35.1% | MCF7 breast 34.7% | HCT-116 colon 25.6% | KM12 colon 66.5%
